Bioassay records as filed in PubChem.
Hits are enriched below; roughly 21% of the tested compounds scored in any of these assays.
Pf growth 48h: P. falciparum growth inhibition at 48 hours (one generation); P. falciparum luciferase growth in erythrocytes, 48 h; Potency, µM (doses to about 28.7 µM), for the others: at the highest dose activity change, negative = inhibition, usual class: inhibitors; hit rate 5.9% among 310,000; also: potency is read from the fitted curve at half-maximal effect; % is scaled to controls: 0 for no effect and ±100 for the full control effect
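Luciferase-expressing P. falciparum in infected erythrocytes (2% hematocrit, 0.1% parasitemia final) in RPMI 1640/0.5% Albumax were exposed to compound for 48 hours at 37 C, 5% CO2; growth read as luminescence.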
Shiga toxin inh: inhibitors of Shiga toxin in Vero cells | Vero cells, Shiga toxin protein synthesis inhibition reporter | inhibition, % at 38.7 µM | hit rate 9.2% among 290,000; in the data active = inhibition mostly above about 28%, no sharp cut-off; inactive = mostly below about 43%; also: 0% is about no effect
CHX counter: affects cycloheximide protein synthesis inhibition readout, counter-screen. max response, %. hit rate 12% among 300,000. cell reporter, cycloheximide protein synthesis inhibition counterscreen; in the data active = max response mostly above about 13%, no sharp cut-off; inactive = mostly below about 14%; also: read at 38.3 µM for the half of the compounds with a filed dose; 0% is about no effect
Pf growth 96h: P. falciparum growth inhibition at 96 hour, primary screen for plastid delayed-death inhibitors. Potency, µM (titrated, usually from 28.7 µM), inactives show top-dose activity change, negative = inhibition, usual class: inhibitors. hit rate 6.9% among 320,000. P. falciparum luciferase reporter growth, 96 h. AID 504834; also: potency is read from the fitted curve at half-maximal effect; % is scaled to controls: 0 for no effect and ±100 for the full control effect
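P. falciparum expressing integrated firefly luciferase, in erythrocytes at 2% hematocrit, 0.05% parasitemia, incubated with compounds 96 h at 37 C, 5% CO2. Growth inhibition read as loss of luminescence; two-generation exposure targets delayed-death apicoplast inhibitors.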
* hit, by the source's call; i = inactive; ? = inconclusive; · = not tested or not shown; + = active, no number; [ ] = dose if it differs, or a comment. Unless noted, calls follow the shape of the dose curve; as a rule, active = well fitted inhibition curve with a large enough effect; inconclusive = small, poorly fitted or top-dose-only effect, or another doubt; inactive = no such curve, though single readings can be large or run the other way.

SMILES | Pf growth 48h | Shiga toxin inh | CHX counter | Pf growth 96h
COc1cc2c(cc1OC)C(=O)C(CC1CCN(Cc3ccccc3)CC1)C2 (configuration not stated) | ? | -12.8 | 1.8 | 9.53µM*
COc1ccc(COCC(CC(C)C)N2CCN(C(=O)c3cccc(C(F)(F)F)c3)CCC2=O)cc1 (configuration not stated) | 10.4µM* | 13.9 | 3.0 | ?
COc1ccc(NC(=O)Cn2nc(C(=O)O)c3ccccc3c2=O)cc1Cl | 6.1% | 13.5 | -4.9 | -1.6%
NC(=O)c1sc2nc(-c3ccco3)ccc2c1N | 148.1% | 110.2* | 37.3* | 259.9%
O=C(O)C1CC=CCC1C(=O)Nc1ccccc1 (configuration not stated) | 0.0% | 37.4 | 8.9 | ·
O=C(Nc1ccc2oc(-c3cccnc3)nc2c1)c1ccco1 | -26.2% | 47.5 | 36.2* | -9.2%
O=C(Nc1ccc(N2CCCCCC2)cc1)c1ccccc1Cl | 52.0% | 52.6* | 33.8* | ?
Cc1ccc(-c2nnn(CC(=O)N(Cc3ccccc3F)C(C(=O)NC3CCCC3)c3ccncc3)n2)o1 (configuration not stated) | 9.28µM* | 18.3 | -4.9 | ?
Cc1cccc2cc(CN(CCN3CCCC3)C(=O)NC3CCCCC3)c(=O)[nH]c12 | 4.65µM* | -17.3 | -1.8 | ?
O=C(O)c1ccccc1C(=O)Nc1ccc(-c2csc(-c3ccccc3)n2)cc1 | 164.5% | 72.8* | 53.8* | 351.1%
CCCCCn1c(CNC(=O)c2cccs2)nc2ccccc21 | ? | 4.1 | -0.5 | 0.586µM*
O=C(CCC1N=C2c3ccccc3N=C(SCc3ccc(Cl)cc3)N2C1=O)NCc1ccco1 (configuration not stated) | ? | 43.5 | 18.3 | 24.6%
CC(=O)Nc1ccc(S(=O)(=O)N(C)CC(=O)OCC(=O)N(C)c2ccccc2)cc1 | 5.0% | -4.5 | -0.7 | 37.2%
CC(C)(C)c1ccc2c(c1)C(=O)c1ccccc1C2=O | 273.7% | 77.3* | 32.3* | 354.9%
CCCCCn1c(CCNC(=O)c2cccs2)nc2ccccc21 | ? | -15.0 | 0.2 | -18.8%
CS(=O)(=O)c1ccc(Cl)c(NC(=O)c2cccc(-n3cnnn3)c2)c1 | -7.6% | · | · | 5.7%
CCC/C(C)=N/NC(=O)c1ccccc1O | -11.4% | 104.8* | 27.5* | ?
CCC(C(=O)NC1CCCC1)N(C(=O)Cn1nnc(-c2cccs2)n1)c1cnc2ccccc2c1 (configuration not stated) | 11.7µM* | 5.8 | -1.7 | -2.0%
CC1(O)c2ccccc2C(=O)N1Cc1ccccc1 (configuration not stated) | -1.9% | 11.2 | -0.1 | 0.7%
O=C1NC2(CCCCC2)C(=O)N1c1ccc(Cl)cc1 | 15.3% | 19.5 | -2.1 | 4.65µM*
COCCn1c(SCc2ccc(OC)c(F)c2)nnc1-c1ccncc1 | 0.1% | 4.6 | -3.2 | -5.5%
Cc1ccc(-n2c(CNC(=O)c3cccs3)nnc2SCC(=O)NO)cc1 | ? | 11.7 | -2.8 | ?
Cc1noc(-c2ccc(C(F)(F)F)cc2)c1NC(=O)Nc1ccc(Cl)cc1 | 2.62µM* | 15.6 | -1.2 | 2.62µM*
O=C(CSCc1ccccc1Cl)NCCSc1ccccn1 | 19.9% | 69.5 | 21.0* | 21.1%
CN1CCN(/N=C/c2nc(-c3ccccc3)n3ccccc23)CC1 | 136.4% | 40.6* | 3.4 | 171.1%
SMILES | Pf growth 48h | Shiga toxin inh | CHX counter | Pf growth 96h
CC(Sc1nc2ccccc2[nH]1)C(=O)O (configuration not stated) | · | -15.0 | -2.5 | -22.9%
Cc1nc(NC(=O)/C=C/c2ccco2)sc1C | 254.8% | 143.8* | 57.3* | -7.8%
COc1ccc(OCc2nn3c(-c4ccco4)nnc3s2)cc1 | -27.8% | 11.9 | 7.2 | ·
O=C(O)c1ccc(-c2nc(-c3ccccc3Cl)cs2)cc1 | 57.2% | 143.5* | 28.8* | 78.2%
CC(=O)N1CCN(C(=O)CNC(=O)c2ccc(Br)o2)CC1 | 5.8% | -28.1 | 6.5 | 14.8%
O=C(Nc1ccccc1N1CCCC1)c1cc(Cl)ccc1Cl | ? | -3.6 | -1.6 | 0.0%
CC(Cc1ccccc1)NC(=O)NC(C)Cc1ccccc1 (configuration not stated) | · | 68.7* | 28.9* | -7.8%
CCCCCNCC(=O)Nc1cccc(C(=O)Nc2cccc(C(F)(F)F)c2)c1 | 4.65µM* | 5.8 | -1.6 | 3.29µM*
CC(C)c1ccc(N2C(=O)NC(=O)/C(=C/C=C/c3ccco3)C2=O)cc1 | 15.2% | -2.8 | -2.0 | 79.1%
COc1ccccc1NC1=C(NC(C)=O)C(=O)c2ccccc2C1=O | 3.7µM* | 26.8 | 7.1 | ?
O=C(c1cc(-c2cccc(Cl)c2)on1)N1CCCCCC1 | 107.0% | 116.5* | 26.6* | 35.4%
COCCN(Cc1cc2cc(C)ccc2[nH]c1=O)S(=O)(=O)c1ccc(Cl)cc1 | -11.3% | -2.6 | -1.1 | 7.1%
CCc1ccc(NC(=O)N(Cc2c[nH]c3ccccc23)C2CCCCCC2)cc1 | · | 20.9 | 20.0 | ·
Cc1ccc(S(=O)(=O)N(CCC(=O)O)c2ccccc2)cc1 | 21.4% | -6.4 | -2.7 | -5.3%
COc1cccc(CN2CC(C(=O)N3CCN(C(C)C)CC3)CCC2=O)c1 (configuration not stated) | -0.8% | 8.7 | -0.4 | 9.5%
Cc1ccccc1N=C1SCCN1C(=O)CN1C(=O)NC2(CCCC2)C1=O | ? | · | · | -3.0%
COc1ccc(-c2cc3nc[nH]c(=O)c3s2)cc1 | 129.8% | 67.4 | 35.2* | ·
O=C(NCc1ccco1)c1ccc(-c2cccc(Cl)c2)o1 | 51.3% | 71.1* | 52.2* | -2.0%
CC(=O)c1sc(NC(=O)c2ccc(Cn3cc(Br)cn3)o2)nc1C | 9.2% | -9.2 | -3.4 | 54.3%
COc1cccc(/C=C2\SC(=S)N(CCC(=O)N3CCCCC3CCO)C2=O)c1 (configuration not stated) | ? | 15.6 | 25.6 | ?
COc1cccc(/C=N/N2CCN(c3ccccc3OC)CC2)c1 | 94.5% | + | 49.4* | 57.3%
COc1ccc(S(=O)(=O)NNC(=O)C2COc3ccccc3O2)cc1[N+](=O)[O-] (configuration not stated) | -2.8% | · | · | -16.2%
CCOc1ccccc1OCCCC(=O)N(CC)CC(=O)Nc1ccc(NC(C)=O)cc1 | -5.6% | · | · | 9.7%
CC(C)(C)OC(=O)NNC(=O)Nc1ccccc1C(F)(F)F | -0.5%[5.75 µM] | 19.5 | 13.8 | 0.6%
Cc1ccc(NC(=S)Nc2ccc3cn[nH]c3c2)c(C)c1 | 9.7% | 20.2 | 1.6 | 14.9%
SMILES | Pf growth 48h | Shiga toxin inh | CHX counter | Pf growth 96h
OC(CNC1CCCCCC1)COc1cccc2ccccc12 (configuration not stated) | 1.65µM* | -8.7 | -4.3 | 2.08µM*
CNC(=S)Nc1cccc(S(=O)(=O)NC2=NCCC2)c1 | 11.2% | 2.6 | 0.3 | 14.3%
COc1ccc(NC(=O)C2CC2)cc1S(=O)(=O)N1CCOCC1 | 6.0% | · | · | 21.2%
CC(=O)N1c2ccc(S(=O)(=O)NCCC(=O)Nc3ncccc3C)cc2CC1C (configuration not stated) | 10.5% | -3.0 | -2.6 | -8.2%
CC(=O)Nc1ccc2nc(NC(=O)CN3CCOCC3)sc2c1 | -4.6% | 56.0 | 19.1 | -3.1%
O=C(Cc1ccc(O)cc1)N/N=C/c1cccs1 | 0.9% | -0.5 | 9.2 | -18.6%
